Experimental data reported in PubChem BioAssay AID1839 (Johns Hopkins Ion Channel Center, 2009).
Among all 2,400 compounds or so, about 220 (9.2%) were called active. For the sample, actives were picked, then their nearest neighbours and some compounds at random. Unmarked numbers belong to inactive results.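 Rule for the calls: active = signal change above the mean of dofetilide-free buffer controls plus 3 SD, so a positive margin; inactive = the rest.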

assay: nonspecific flux effects in parental CHO-K1, confirmation, counter-screen for hERG block protection project, cell-based, CHO-K1 parental line, FluxOR thallium flux (AID 1839); details: CHO-K1 parental cells, FluxOR thallium flux fluorescence; at 10 µM;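 note: compounds applied alone with no dofetilide to cells lacking hERG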

| Compound | signal change vs control minus 3*SD hit threshold (margin above threshold, higher = more increase) |
| --- | --- |
| CCC(=O)N1CCN(c2nc(CC)nc3sc4c(c23)CCCC4)CC1 | -56% |
| Oc1c(Cl)cc(Cl)cc1/C=N/c1ncn[nH]1 | -9.1% |
| CCOC(=O)C1=NN(C(=O)c2ccccc2)C(O)(c2ccc(C)cc2)C1 (stereo not drawn) | -27.5% |
| COC(=O)c1sccc1NC(=S)NCc1ccc(Cl)cc1 | -22.4% |
| C=CCNc1sc(C(=O)C(C)(C)C)c(N)c1C#N | -32.1% |
| S=c1nc(SCc2ccccc2)[nH]c2ccccc12 | 40.3% (active) |
| O=C(NC(=S)NC1CCCc2ccccc21)c1ccco1 (stereo not drawn) | -14.2% |
| CC(NC(=O)CCCn1cc([N+](=O)[O-])cn1)c1ccccc1 (stereo not drawn) | -29.8% |
| Cc1ccc(N=Cc2cc(Cl)cc(Cl)c2O)nc1 | -26.6% |
| Oc1oc(-c2cccc3ccccc23)nc1/C=N/c1nccs1 | -19.4% |
| COc1ccc2nc(-n3c(O)c(C4=c5ccccc5=NC4=O)[nH]c3=S)sc2c1 | -25.1% |
| O=C(/C=C/c1ccccc1)c1cc(Br)ccc(=O)c1O | -22.9% |
| CCOc1ccc(NC(=S)NS(=O)(=O)c2cc(Br)ccc2OCC)cc1 | -3.6% |
| CCn1c(O)c(N=NC2=NC(=O)CS2)c2ccccc21 | -27% |
| CCc1cc(=O)[nH]c(SCc2ccc(C)cc2)n1 | -28.5% |
| CCN(Cc1ccccc1)C(=S)NC(=O)c1ccccc1Br | 27% (active) |
| CCCn1c(O)c(N=NC(=O)c2ccco2)c2ccccc21 | 29.8% (active) |
| CC/C(=N\NC(=O)c1nnn(-c2nonc2N)c1-c1cccs1)c1ccccc1 | -25.4% |
| S=c1nc(-c2ccc(Br)cc2)[nH]c2ccccc12 | 53.6% (active) |
| Cc1cc(C)nc(SCc2nnc(SCC(=O)Nc3nc(-c4ccccc4)cs3)n2-c2ccccc2)n1 | -32% |
| COc1ccc(-n2c(O)c(/C=C3\C=Nc4ccccc43)c(=O)[nH]c2=O)cc1 | -43% |
| CC1Cc2cc(S(=O)(=O)NCc3ccccc3)ccc2N1C(=O)C1CCC1 (stereo not drawn) | -33.7% |
| COc1cc(Br)cc(C=Nc2cccc(C(F)(F)F)c2)c1O | -8.3% |
| CCOC(=O)N1CCN(C(=O)c2ccc(Cl)c(S(=O)(=O)Nc3ccccc3)c2)CC1 | -11.6% |
| O=C(CC1CCCC1)Nc1ccc2c(c1)CCC2 | -18.5% |

| Compound | signal change vs control minus 3*SD hit threshold (margin above threshold, higher = more increase) |
| --- | --- |
| CC(C)=CCCC1=CCC2C(=O)NNC(=O)C2C1 (stereo not drawn) | -33.3% |
| S=c1[nH]cnc2scc(-c3ccc(Cl)cc3)c12 | -13.3% |
| COCCCn1c(=S)[nH]c2c(sc3ccccc32)c1=O | -36.9% |
| N=C1C(=O)OCC1c1cc(Cl)ccc1NC(=O)Nc1ccccc1 (stereo not drawn) | -31.4% |
| S=c1nc[nH]c2c1sc1nc(-c3ccccc3)c3c(c12)CCCC3 | -5.5% |
| O=C(NC(=S)Nc1ccccc1)c1cncc(C#Cc2ccccc2)c1 | -27.9% |
| CC(C)CSC1=NSC2=NC(=O)/C(=C\c3ccccc3)C(=N)N12 | -21.5% |
| CC(/C=C1\SC(=S)N(NS(=O)(=O)c2ccccc2)C1=O)=C\c1ccccc1 | -11.8% |
| CCc1ccc(S(=O)(=O)NC(=S)NC2CCCCC2)cc1 | 1.9% (active) |
| Oc1c(Cl)cc(Cl)cc1Sc1cc(Cl)cc(Cl)c1O | 53.5% (active) |
| COc1cc(/C=N/n2cnc3scc(-c4cccs4)c3c2=O)cc(OC)c1OC | -32% |
| O=C(CCc1ccccc1)NC(=S)Nc1cc(C(F)(F)F)ccc1N1CCOCC1 | -29.5% |
| CC(=O)c1ccc2c(c1)OCCOCCOCCO2 | -35.7% |
| Cc1ccc(NC(=O)c2ccc3c(c2)OCO3)cc1Cl | -25.4% |
| Cc1ccc2c(c1)c1nnc(SCC(=O)Nc3ccc(N(C)C)cc3)nc1n2CC(=O)O | -28.5% |
| C=C(C)CNC(=S)NN=C1c2ccccc2-c2ccccc21 | -25% |
| CCN1C(=O)/C(=C/c2ccc(C)s2)NC1=S | 1.1% (active) |
| COc1cccc(C(=O)/C=C/Nc2ccc(S(=O)(=O)Nc3cnc4ccccc4n3)cc2)c1 | -33.7% |
| O=c1[nH]c(C(Cl)(Cl)Cl)nc2ccc3ccccc3c12 | -12% |
| Cc1nc(NCc2cccnc2)c2c3c(sc2n1)CC(C)CC3 (stereo not drawn) | 5.6% (active) |
| CCOC(=O)N1CCN(C(=O)c2ccc(C)c(S(=O)(=O)Nc3ccccc3)c2)CC1 | -15% |
| O=C(NNC(=O)c1ccc(Cl)cc1Cl)c1cnccn1 | -29% |
| CCc1ccc2c(c1)c(N=NC1=NC(=O)CS1)c(O)n2CC | 1% (active) |
| CCOC(=O)c1ccc(Oc2cc(C)nc(SC)n2)cc1 | -8.1% |
| Cn1c(=O)c2sc3c(c2n(CC(=O)Nc2ccccc2)c1=O)COC(C)(C)C3 | -33% |

| Compound | signal change vs control minus 3*SD hit threshold (margin above threshold, higher = more increase) |
| --- | --- |
| CC(=O)OCC1O[C@@H](O[C@@H]2C[C@H]3C(C)(C)[C@H](OC(C)=O)CC[C@]3(C)[C@H]3CC[C@]45C[C@]4(CC[C@H]5[C@@H](C)C[C@@H](O)[C@H](O)C(C)(C)O)[C@@]32C)[C@H](O)[C@@H](O)[C@@H]1O (stereo partly drawn) | -4.8% |
| CCOC(=O)c1[nH]c(=O)[nH]c1COC(=O)c1cc2ccccc2o1 | -34.3% |
| Clc1cccc(OCCCN2CCCC2)c1Cl | -24.8% |
| Cn1c(=S)[nH]c2sc3c(c2c1=O)CCC(C(C)(C)C)C3 (stereo not drawn) | 32% (active) |
| Cc1ccc(-n2ncc3c2CCCC3NC(=O)c2csnn2)cc1C (stereo not drawn) | -37.5% |
| CSC(=S)N/N=C(\C)c1ccccc1 | 15.8% (active) |
| COc1cccc(OCC(=O)NNC(=O)C(=O)Nc2ccc(OC)cc2OC)c1 | -21.1% |
| Cc1ccc(/C=N/NC(=O)c2cc(-c3ccncc3)nc3ccccc23)o1 | -58.7% |
| CCOC(=O)c1c(NC(=S)NC)sc2c1CC(C)(C)SC2 | 22.5% (active) |
| S=c1[nH]c(-c2ccccc2)cs1 | 16.2% (active) |
| COc1cccc(-c2nnc(Nc3nc4c(F)cccc4s3)o2)c1 | -7.5% |
| C/C(=N\NC(=S)Nc1c(C)cccc1C)c1cc2ccccc2o1 | -26% |
| O=C(N/N=C/c1ccc(Sc2ccccn2)o1)c1cc2ccccc2cc1O | -17.7% |
| CC(C)n1c(=S)[nH]c2scc(-c3cccs3)c2c1=O | 28.9% (active) |
| CCOC(=O)NC(=O)/C(C#N)=N\Nc1ccc(Cl)cc1 | -36.7% |
| Cc1cccc(NC(=O)CN2C(=O)S/C(=C\c3ccc(-c4cccc(C(=O)O)c4C)o3)C2=O)c1 | -29.7% |
| CC(C)C(=O)Nc1ccc(NC(=O)CCc2ccccc2)cn1 | -33.7% |
| Cn1c(=O)c(Sc2ccccc2)c(O)c2ccccc21 | -14.2% |
| CC1CCCCC1NC(=S)NC(=O)c1sc2ccccc2c1Cl (stereo not drawn) | -26.5% |
| O=c1c2cc(Cl)ccc2[nH]c(=S)n1Cc1cccs1 | -21.6% |
| Cc1cc(C(=O)NCCN2C(=O)S/C(=C\c3cccs3)C2=O)ccc1[N+](=O)[O-] | -31.4% |
| Cc1ccc(/C=C/C(=O)C2C(=O)c3ccccc3C2=O)cc1 | 8.4% (active) |
| COc1ccccc1C(=O)NCc1ccc2c(c1)OCO2 | -31% |
| COc1ccc(/C=C/C(=O)Nc2ccccc2C(=O)O)cc1 | -18.6% |
| COc1cc(NC(=O)CCCOc2ccc(Cl)cc2Cl)c(C(=O)O)cc1OC | -17.7% |

| Compound | signal change vs control minus 3*SD hit threshold (margin above threshold, higher = more increase) |
| --- | --- |
| Cc1ccccc1NP(=O)(c1ccccc1)c1nc2ccccc2s1 (stereo not drawn) | -31.9% |
| O=C1CC(O)(C(F)(F)F)Oc2c1ccc1ccccc21 (stereo not drawn) | -3% |
| O=C(Nc1ccc(Cl)cc1)Nn1cnnc1 | -19.6% |
| COc1cccc(N=Nc2ccc(O)c3ncccc23)c1 | -23.6% |
| C/C(=N\NC(N)=S)c1ccncc1 | -26.5% |
| COc1ccc(C(=O)N(CN2CCCC2=O)c2ccc(C)cc2)cc1 | -4.3% |
| Cc1nn(-c2ccccc2)c(N2CCCC2)c1/C=N/O | -24.6% |
| O=C(Nc1ccc(-c2csc(Nc3cccc(C(F)(F)F)c3)n2)cc1)c1ccccc1 | -35.7% |
| CNc1nc(N)nc(OC(C(F)(F)F)C(F)(F)F)n1 | -25.1% |
| CC(C)c1ccc(OCC(=O)NN2C(=O)c3ccccc3C2=O)c(Br)c1 | -24% |
| Cc1ccc(/C(O)=C2\C(=O)C(=O)N(Cc3cccnc3)C2c2ccccc2[N+](=O)[O-])cc1 (stereo not drawn) | -21.1% |
| O=C(COC(=O)c1cc(Br)ccc1O)Nc1cccnc1Cl | -24.7% |
| Cc1cc(NC(=O)/C(C#N)=C/c2ccco2)n(-c2ccccc2)n1 | -40.7% |
| N#Cc1ccc(-c2nc3ccc(Br)cc3c(=O)n2O)cc1 | -5.1% |
| CSc1nc(-c2ccccc2)[nH]c(=S)c1C(C)=O | 34.8% (active) |
| O=[N+]([O-])c1cccnc1Sc1n[nH]c(-c2ccc(Cl)cc2)n1 | -19.6% |
| Cc1ccc(S(=O)(=O)NC(=S)NC2CCCCC2)cc1 | -13% |
| O=C(NC(=S)N1CCN(c2nc(-c3ccccc3)cs2)CC1)c1cncc(Br)c1 | -12.3% |
| O=C(NC(=S)Nc1ccccc1Cl)c1csnn1 | 39.6% (active) |
| C=CCn1c(=S)[nH]c2scc(-c3cccs3)c2c1=O | 37.4% (active) |
| CC(=O)Cn1c(=O)c2c(nc3n2CCCN3Cc2ccccc2)n(C)c1=O | -25.8% |
| CCCCOc1ccc(-c2c(C#N)c(N)[nH]c(=S)c2C#N)cc1 | -44.5% |
| N#Cc1cccc(N=c2ssnc2Cl)c1 | -30.2% |
